Rows were chosen to be rich in hits. Some 9.4% of all compounds tested hit in one or more screens of this group.
Pf growth 96h: P. falciparum growth inhibition at 96 hours | P. falciparum luciferase reporter growth, 96 h | hit rate 6.9% among 320,000 | Potency, µM (doses to about 28.7 µM), for inactives: at the highest dose activity change, negative = inhibition, hits mostly inhibitors | AID 504834; also: % is scaled to controls: 0 for no effect and ±100 for the full control effect
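Plates of compound plus infected erythrocytes (2% hematocrit, 0.05% parasitemia final) incubate 96 hours, 37 C, 5% CO2. Detection reagent added; reduced luminescence from the parasites' luciferase reporter flags inhibition.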
AMA1 RON2 block: inhibitors of Plasmodium falciparum AMA1-RON2 interaction. AlphaScreen AMA1-biotinylated RON2 peptide binding. Potency, µM (titrated, usually from 58.2 µM), inactives show top-dose activity change, negative = inhibition, hits mostly inhibitors. hit rate 0.2% among 360,000. AID 720542;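 also: 0% = vehicle wells and -100% = peptide control; nearly all actives have a fitted effect of over 45% in size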
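AMA1 (3D7) with his tag at 25 nM final met compounds first, then biotinylated RON2 peptide at 25 nM; detection used donor plus acceptor beads, 10 µg/mL apiece, read by AlphaScreen after 30 min at room temperature.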
SARS PLP yeast: blocks SARS-CoV papain-like protease in a yeast assay | AID 485353 | Potency, µM (series often up to 32.9 µM), for the others: at the highest dose activity, positive = growth rescue, hits mostly activators | S. cerevisiae expressing SARS-CoV PLpro, growth rescue | hit rate 0.19% among 330,000; calls by dose curve; also: 0% is about no effect; nearly all actives have a fitted effect of over 55% in size
Pf growth 48h: inhibits P. falciparum growth in the first generation, 48 h; P. falciparum luciferase growth in erythrocytes, 48 h; Potency, µM (series often up to 28.7 µM), inactives show at the highest dose activity change, negative = inhibition, most hits filed as inhibitors; hit rate 5.9% among 310,000; also: % is scaled to controls: 0 for no effect and ±100 for the full control effect
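Read-out is firefly luciferase luminescence from an integrated reporter in P. falciparum, so falling signal marks reduced parasite growth. Infected erythrocytes were at 2% hematocrit and 0.1% parasitemia (final) in Albumax-supplemented RPMI 1640.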
* = called active by the depositor; i = inactive; ? = inconclusive; nt = no result given; [ ] = another dose, or the depositor's remark. Unless noted, calls follow the shape of the dose curve; as a rule, active = well fitted curve in the direction sought with a large enough effect; inconclusive = small, poorly fitted or top-dose-only effect, or another doubt; inactive = no such curve, though single readings can be large; an effect the other way counts as inactive or inconclusive. Potency is read from the fitted curve at half-maximal effect.

SMILES | Pf growth 96h | AMA1 RON2 block | SARS PLP yeast | Pf growth 48h
CN(C)c1ccc(C=NNc2nc3c([nH]2)c(=O)n(C)c(=O)n3C)cc1 | nt | 47% | nt | nt
N#CC(=C1C=C(Br)C(=NO)C=C1Cl)c1cccc2ccccc12 | nt | 14µM* | nt | nt
O=C(Cn1cnc2c(nnn2Cc2ccc(Cl)cc2)c1=O)N1CCCc2ccccc21 | nt | -4% | 5% | -24%
CC(=O)c1ccc(NC2=C(N3CCOCC3)C(=O)c3ccccc3C2=O)cc1 | 0.52µM* | ? | -9% | 0.83µM*
CCCCOCCCn1c(N)c(C(=O)OCCOC)c2nc3ccccc3nc21 | 10µM* | 2% | -8% | ?
COCCOC(=O)c1[nH]c2c(c1C)C(=O)CC(c1cc(OC)c(OC)c(OC)c1)C2 (stereo not drawn) | 9.3µM* | 9% | 1% | 5.2µM*
COc1cc2cncc(Cc3ccc(Cl)cc3)c2cc1OC | ? | -3% | 0% | 8.3µM*
COC(=O)C1=C(c2ccc(-c3ccccc3)c(F)c2)C[C@@H]2CC[C@H]1N2C(=O)NCCNC(C)=O | -6% | -5% | 1% | ?
NC(=O)COC(=O)c1c2c(nc3ccccc13)CCC2 | -4% | -2% | 2% | 218%
COc1ccc(C(=O)/C=C/Nc2ccc(S(=O)(=O)Nc3cc(OC)nc(OC)n3)cc2)c(OC)c1 | 36% | -16% | 0% | 1.7µM*
CCc1nc2ccccc2c(NC(=O)CN2CC(C)CC(C)C2)c1C (stereo not drawn) | 9.3µM* | -1% | 3% | -21%
COc1ccc(C(CC(=O)N2CCCC(C)C2)c2c(OC)cc(OC)c3ccc(=O)oc23)cc1 (stereo not drawn) | ? | 7% | 0% | 12µM*
CN(C(=O)c1cccc(NC(=O)Cc2cccc(NC(=O)C3CCCN(C(=O)c4ccccc4)C3)c2)c1)C1CC1 (stereo not drawn) | nt | -3% | nt | nt
O=c1c2ccccc2nc(/C=C/c2ccc(Br)cc2)n1CCO | nt | -16% | nt | nt
O=C(NCCN1CCCCC1)c1cc2ccccc2[nH]1 | nt | -10% | 1% | 6%
CC(C)NC(=O)C1(C)CCN1CCC(=O)c1ccccc1 (stereo not drawn) | nt | 8% | nt | nt
O=C(COC(=O)c1c2c(nc3ccccc13)CCCC2)Nc1ccc2c(c1)OCO2 | 10µM* | -10% | -13% | ?
COc1ccc(/C=N/NC(=O)c2ccc(CN3C(=O)c4cccc5cccc3c45)cc2)cc1O | -4% | 36% | 1% | ?
CN(C)c1ccc(/C=N\Nc2nc(-c3ccccc3)cc(=O)[nH]2)cc1 | 2.3µM* | -1% | 1% | 2.3µM*
Cc1ccc(S(=O)(=O)N2CCC(=O)N(C(COCc3ccc(C(F)(F)F)cc3)C(C)C)CC2)cc1 (stereo not drawn) | 10µM* | 5% | -17% | ?
CSc1nc(N2CCN(C)CC2)c2ccccc2n1 | 15µM* | 11% | 0% | -10%
COc1ccc(OCC(NS(=O)(=O)c2ccc(-n3cnnn3)cc2)C(C)C)cc1 (stereo not drawn) | 70% | -5% | 3% | ?
OC(CN1CCCCC1)c1ccc(Br)cc1 (stereo not drawn) | nt | 19% | nt | nt
Cc1cc(C)c2c(n1)nn1c(NCCCn3ccnc3)cc(C)nc21 | ? | nt | -2% | 10%
Cc1ccc(S(=O)(=O)N(C)C)cc1NC(=O)CN1CCN(Cc2ccccc2)CC1 | -15% | -4% | 3% | 3%
SMILES | Pf growth 96h | AMA1 RON2 block | SARS PLP yeast | Pf growth 48h
O=c1nc(N/N=C/c2ccccn2)cn[nH]1 | -6%[1.15 µM] | -15% | -25% | 1µM*
COc1cc(-c2nc(C(=O)NCC3CCCO3)cc3c2[nH]c2ccccc23)cc(OC)c1OC (stereo not drawn) | 6.6µM* | 27% | 16% | ?
CCN(CC(=O)Nc1ccc(NC(C)=O)cc1)C(=O)c1ccc(C(=O)c2ccccc2)cc1 | ? | 4% | 1% | ?
Cc1ccc(Cn2cc(C(=O)c3ccc(F)cc3)c(=O)c3cc4c(cc32)OCCO4)cc1 | 12µM* | -14% | 0% | -25%
COc1ccc(CN2CCCC(CNC(=O)c3ccc(F)cc3)C2)c(C)c1C (stereo not drawn) | 10µM* | 3% | 17% | -17%
CCOC(=O)c1sc2nc(C)nc(SC(C)C(=O)N(C)c3ccccc3)c2c1C (stereo not drawn) | 9.3µM* | -3% | -4% | 12µM*
NCCc1nc(-c2ccccc2)cs1 | 13µM* | 1% | 1% | -5%
COc1ccc(/C=C/C(=O)NCCCc2ccccc2)cc1 | 145% | -6% | -36% | -16%
CCN(c1ccccc1)S(=O)(=O)c1cc(C(=O)Nc2ccccc2Cl)ccc1F | 2.9µM* | 28% | 21% | -4%
COc1cc(SC)ccc1C(=O)Nc1ccccc1 | ? | 11% | -10% | nt
COc1cccc(CNC(=O)N2CCN(c3ccccc3)CC2)c1 | 24% | 11% | 0% | 14%
COc1ccccc1Nc1cc(C)nc2c(C)ccc([N+](=O)[O-])c12 | ? | 3.2µM* | 1% | -14%
CC(C)(C)c1cc[n+](C2=C([O-])c3ccccc3C(=O)/C2=N\S(=O)(=O)c2cccs2)cc1 | 2.1µM* | -10% | 0% | 1.3µM*
O=C(NCc1ccc(F)cc1)C1CCN(S(=O)(=O)c2ccc(Cl)cc2)CC1 | -23% | 12% | 1% | 3.7µM*
O=C(NC1(O)C(=O)c2ccccc2C1=O)c1ccccc1 | -20% | 1% | 3% | -6%
Oc1ccc(Br)cc1-c1cc(-c2ccccc2)n[nH]1 | 3.3µM* | 92% | 1% | 5.2µM*
Cc1ccc(-c2c(C)n([O-])c3c([n+]2=O)CCCCC3)o1 | 100% | 0% | 13% | 42%
Cc1ccc(NC(=O)CSc2nnc(CNC(=O)c3ccco3)o2)cc1 | -2% | -1% | 0% | 46%
COc1ccccc1NS(=O)(=O)c1cc(NC(=O)c2ccccc2F)ccc1N1CCOCC1 | 9.3µM* | 7% | -1% | 0%
O=[N+]([O-])c1ccc(O)c2cccnc12 | 47%[5.75 µM] | 3% | 0% | 2%
O=C(Nc1ccccn1)C1COc2ccccc2O1 (stereo not drawn) | 5.9µM* | 12% | 11% | 51%
Cc1ccc(Cn2nnnc2CN2CCC(n3nnc4cc(C(F)(F)F)ccc43)CC2)cc1 | -15% | -7% | -11% | ?
C=CCOc1ccc(/C=N/O)cc1Cl | 3.3µM* | -9% | -9% | 40%
CCOc1cccc(OCCOCCN2CCCC2)c1 | 1% | -25% | 10% | 3%
Cc1cc(C=C2C(=O)c3ccccc3C2=O)c(C)n1C | 4.7µM* | 8% | -38% | -18%
Cc1ccc2c(c1)nnn2C1CCN(S(=O)(=O)c2ccc3ccccc3c2)CC1 | -19% | -16% | 13% | 10µM*
CCCCCCC(=O)O[C@H]1CC[C@H]2[C@@H]3CCC4CC(=O)C=C(C)[C@]4(C)[C@H]3CC[C@]12C (stereo partly drawn) | 6.7µM* | nt | nt | 4.8µM*
COc1ccc(C(c2nnnn2C(C)(C)C)N2CCN(C)CC2)cc1OC (stereo not drawn) | 1% | 16% | -1% | 20%

Bioassay records deposited in PubChem by National Center for Advancing Translational Sciences (NCATS).
